# Compounds with a hit are over-represented: about 4.1% of the library has one in this group of screens.
# BoNT-F LC inh = BoNT F light chain protease inhibition; hit rate 0.22% among 360,000; AID 588497; inhibition, % at 10 µM; Multiplex microsphere protease cleavage assay, flow cytometry; in the data active = inhibition above about 35%, passing the limit was not always enough; inconclusive = no clear call, values can overlap the other calls
# VHR inh abs = DUSP3 (human) phosphatase inhibition | recombinant VHR phosphatase, pNPP absorbance | hit rate 0.52% among 290,000 | inhibition, % at 13.3 µM | P51452; in the data active = inhibition above about 50%
# Autofluor counter = compound fluorescence in toxin protease inhibitor counterscreen; AID 624483; compound autofluorescence counterscreen, microsphere flow cytometry; stronger effect = higher value; fluorescence intensity (test concentration not listed); hit rate 3.1% among 360,000; in the data active = fluorescence intensity above about 16000; inconclusive = no clear call, values can overlap the other calls
# MazF activator = activators of E. coli MazEF toxin-antitoxin RNase | P0AE70 | FAM/BHQ RNA-DNA oligo cleavage fluorescence, 5 h | activation, % at 20 µM | hit rate 0.32% among 350,000; in the data active = activation above about 50%
# BoNT-A LC inh2 = blocks Botulinum neurotoxin A light chain protease | AID 588499 | hit rate 0.17% among 360,000 | inhibition, % at 10 µM | multiplex microsphere protease substrate cleavage, flow cytometry
# Anthrax LF inh2 = blocks Bacillus anthracis lethal factor protease; P15917; multiplex microsphere protease cleavage assay, LF; inhibition, % at 10 µM; hit rate 0.12% among 360,000; AID 588501
# Target sequence (P15917 whole entry, looked up): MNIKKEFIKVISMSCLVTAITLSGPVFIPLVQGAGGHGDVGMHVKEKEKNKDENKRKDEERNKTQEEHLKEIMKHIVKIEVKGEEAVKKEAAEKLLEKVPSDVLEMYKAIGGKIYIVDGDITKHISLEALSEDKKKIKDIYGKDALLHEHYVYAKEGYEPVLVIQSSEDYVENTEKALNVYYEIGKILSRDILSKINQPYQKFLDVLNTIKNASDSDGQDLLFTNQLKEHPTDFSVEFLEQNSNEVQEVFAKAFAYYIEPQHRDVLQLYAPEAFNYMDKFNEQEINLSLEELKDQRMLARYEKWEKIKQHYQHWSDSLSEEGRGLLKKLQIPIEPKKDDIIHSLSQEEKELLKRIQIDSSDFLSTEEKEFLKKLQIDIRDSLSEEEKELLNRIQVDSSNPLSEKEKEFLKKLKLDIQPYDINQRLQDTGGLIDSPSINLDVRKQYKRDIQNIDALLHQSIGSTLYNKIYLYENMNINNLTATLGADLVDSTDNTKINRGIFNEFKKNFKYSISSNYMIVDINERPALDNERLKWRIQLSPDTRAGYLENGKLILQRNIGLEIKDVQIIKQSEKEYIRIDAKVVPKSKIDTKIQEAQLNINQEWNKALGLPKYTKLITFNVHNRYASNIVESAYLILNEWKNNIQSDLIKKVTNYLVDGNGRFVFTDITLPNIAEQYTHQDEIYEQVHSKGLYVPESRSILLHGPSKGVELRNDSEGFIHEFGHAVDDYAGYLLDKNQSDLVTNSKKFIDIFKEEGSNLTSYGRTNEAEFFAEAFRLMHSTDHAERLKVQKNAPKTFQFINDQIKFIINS
# Hits are given with their value; n = inactive; u = inconclusive; x = no result shown. Rule as the data show it, unless noted: active = inhibition above about 30%; inconclusive = no clear call, values can overlap the other calls; inactive = below that.
SMILES,BoNT-F LC inh,VHR inh abs,Autofluor counter,MazF activator,BoNT-A LC inh2,Anthrax LF inh2
CC1CN(C(=O)COC(=O)c2ccc(F)cc2Cl)CC(C)O1 (stereo not drawn),n,50,n,n,n,n
Cc1ccc([C@H]2C[C@H](O)[C@@H](n3cc(COC(=O)c4ccccc4)nn3)CN2Cc2cccs2)cc1,n,x,n,n,n,n
Cc1ccc(C2CC(c3ccccc3C)n3nc(N)nc3N2)cc1 (stereo not drawn),n,n,n,n,n,n
CN(C)C(=O)CSc1nnc(Cc2ccccc2)n1Cc1ccco1,n,n,n,n,n,n
Clc1ccc2c(c1)C(c1cccs1)=NNC(c1cccnc1)=N2,n,n,n,n,n,n
CN(C)C(CNC(=O)c1ccc(NS(=O)(=O)c2ccc(F)cc2)cc1)c1ccco1 (stereo not drawn),n,x,36456,n,n,n
COc1ccccc1-n1c(N)c(C(N)=O)sc1=S,n,52.1,n,n,n,n
CCc1cc(=O)oc2cc(OCC(=O)N3CCC[C@H]3C(=O)O)ccc12,n,n,n,n,n,n
C=C(C)CSc1nnc2n(C)c(=O)c3c4c(sc3n12)CCC4,n,n,n,n,n,n
Cc1onc(-c2c(F)cccc2Cl)c1C(=O)Nc1cc(S(=O)(=O)N2CCCCC2)ccc1O,x,x,x,n,x,x
CC(=O)Cc1ccccc1OCC(=O)O,n,n,16749,n,n,n
Cc1ccc(O)c(Nc2nc(-c3ccccc3)nc3ccccc23)c1,n,n,n,n,n,n
NC(=O)C1(N2CCCCC2)CCN(CC(=O)Nc2cc(Cl)ccc2Cl)CC1,n,n,24349,n,n,n
Cc1cccc(NC(=O)c2c(O)c3ccccc3[nH]c2=O)c1,n,n,n,n,n,n
C=C(C)C1CC=C(C)C(=NNC(=O)c2ccncc2)C1 (stereo not drawn),n,x,n,n,n,n
O=c1oc2cc(OCc3nn[nH]n3)ccc2c2c1CCCC2,n,n,18827,n,n,n
Cc1n[nH]c(C)c1NC(=O)CN1CCN(S(=O)(=O)c2ccc(C(F)(F)F)cc2)CC1,n,x,n,n,n,n
Cc1csc(NC(CO)c2nc3ccccc3n2CCOCCO)n1 (stereo not drawn),n,x,n,n,n,n
COc1cc2c(cc1OC)CN(CC(=O)Nc1ccc(C)cc1)CC2,n,n,20583,n,n,n
O=S1(=O)CC(N2CCSCC2)CN1Cc1cn(Cc2ccc(F)cc2)nn1 (stereo not drawn),n,x,n,x,n,n
COc1ccc(OCC(=O)Nc2ccccc2OC)cc1,n,n,n,n,n,n
COc1ccccc1NC(=O)CN(C)S(=O)(=O)c1cc(C)ccc1OC,n,n,16552,n,n,n
Cc1nn(Cc2ccccc2)c(Cl)c1/C=N/NC(=O)c1cccnc1,n,n,n,n,n,n
CCc1ccc(CNc2ccc3c(c2)ncn3CC)cc1,u,n,n,n,n,n
O=S(=O)(Cc1ccccc1)NCc1ccccn1,n,n,21025,n,n,n
SMILES,BoNT-F LC inh,VHR inh abs,Autofluor counter,MazF activator,BoNT-A LC inh2,Anthrax LF inh2
COn1c(=S)[nH]c2ccccc2c1=O,n,n,22258,n,u,n
Cc1cc(C(=O)Nc2cc(Br)ccc2O)on1,n,53,n,n,n,n
N#Cc1c(OCC(=O)c2ccccc2)nc2c(c1-c1ccco1)CCc1ccccc1-2,n,n,18221,n,n,n
Cc1noc(C)c1C(=O)N1CCN(CCc2ccccc2)CC1,n,n,24658,n,u,n
Brc1ccc(Oc2ncc(CN3CCOCC3)s2)cc1,n,n,18177,n,u,n
CC(=O)Nc1cccc(-c2ccnc3c2CC(C)(C(=O)NCc2ccncc2)O3)c1 (stereo not drawn),n,x,n,x,n,n
CC1CC(NC(=O)CC#N)CC(C)(C)C1 (stereo not drawn),u,n,n,n,u,n
COc1ccc(N(CC(=O)N2CCN(c3ccccc3F)CC2)S(=O)(=O)c2ccc(C)cc2)cc1,n,n,n,n,n,n
CCCOc1cccc(C(=O)N(Cc2ccccc2)C2CCS(=O)(=O)C2)c1 (stereo not drawn),n,n,n,n,n,n
Cc1cc(C)c2c(n1)sc1c(N3CCN(CCO)CC3)ncnc12,n,n,17147,n,n,n

# Source: PubChem BioAssay (several laboratories)
